# Test results reported in PubChem BioAssay AID1963322 (National Center for Advancing Translational Sciences (NCATS), 2024).
# Inconclusive results are not listed. Entries that show only a call come without a potency. The source made the active and inactive calls. Calls follow the shape of the full dose curve.
# Biological target: cAMP-dependent protein kinase catalytic subunit alpha (Homo sapiens) (UniProt P17612)
# Assay: Protein Kinase A (PKA-HiBiT) SDR gain of signal screen
# Details: PKA-HiBiT structural dynamics response (SDR), luminescence gain of signal; series mostly up to 32.9 µM
# Text: National Center for Advancing Translational Sciences (NCATS),
# National Institute of Health (NIH), Maryland
# Discovery and optimization of novel protein-binding ligands underlies many of the methods and applications of biology, drug discovery, clinical diagnostics, and environmental toxicology. Assays for detecting the interaction of, for example, a molecule with a macromolecular target also referred to here as the target of interest (TOI) is dependent on a compatible output technology. Depending on the nature and knowledge surrounding the TOI, whether a receptor, enzyme, regulatory subunit or scaffold, or a sequence-defined nucleic acid folded into a complex tertiary structure, assay strategies can vary widely.
# Here we exploit ligand-biased changes in the structural dynamics of the target protein to control reporter alpha complementation allowing a non-competitive, non-functional, non-separation measure of ligand-target interaction.
# Using a chemical library of >1,200 compounds enriched for scaffolds known to be associated with the inhibition of firefly luciferase (FLuc) activity (PubChem AIDs 2309) we first illustrate and compare the Structural Dynamics Response (SDR) assay vs. the standard functional FLuc enzyme assay (2). Secondly, we show the specificity and sensitivity of the SDR for the Abelson tyrosine kinase (ABL1) compared to the serine/threonine protein kinase A, using an enriched chemical library of 128 compounds selected, in part, for activity annotated with ABL1 kinase activity using the Pharos database (3).
# (1) A. S. Dixon et al., NanoLuc Complementation Reporter Optimized for Accurate Measurement of Protein Interactions in Cells. ACS Chem Biol 11, 400-408 (2016).
# Chemistry & Biology, 19, 1060 - 1072 (2012).
# (3) K. J. Kelleher et al., Pharos 2023: an integrated resource for the understudied human proteome. Nucleic Acids Res 51, D1405-D1416 (2023).
# PROTOCOL TABLE (as described by Inglese J, Shamu CE and Guy RK. 2007)
# SEQUENCE No. (e.g., 1, 2, 3, etc.); […] (e.g., C. elegans, Compounds, Incubation, Read, etc.); VALUE and DESCRIPTION.
# 1. Reagent. Dispense 4 uL PKA-N-HiBiT enzyme per well at a final enzyme concentration of 10 nM in buffer into columns 2-48 of four replicate Greiner 1536-well white,solid bottom high base, medium plates per assay. Dispense respective buffer without enzyme at 4 uL/well in column 1 of assay plates using BioRaptr 2.
# 2. Compounds. Library compounds added at 23 nL/well by pin transfer. DMSO neutral control and H-89 positive control added at 25 nL/well, transfer by Mosquito dispenser.
# 3. Incubation. Incubate enzyme and compounds at room temperature for 30 min, protect from light.
# 4. Reagent. (SDR assay) Add 3 uL/well of Nano-Glo HiBiT reagent (Promega) to assay plates.
# 5. Incubation. (SDR assay) Incubate enzyme solution HiBiT reagent at room temperature for 10 min, protected from light.
# 6. Detector. (SDR assay) Luminescence measured using CCD-based camera (ViewLux) with settings as follows: Exposure, 1 sec; Gain, High; Speed, Slow; Binning, 2X.
row,Structure (SMILES),Potency
1,CN1CCN(c2ccc(Nc3ncc4cc(C#N)c(=O)n(C5CCCC5)c4n3)cc2)CC1,inactive
2,Cc1ncc(NC(=O)c2ccc(CN3CCN(C)CC3)c(C(F)(F)F)c2)cc1Nc1nccc(-c2cccnc2)n1,inactive
3,Cn1cc(-c2cc3c(N4CCN(c5ncc([C@@](C)(N)c6ccc(F)cc6)cn5)CC4)ncnn3c2)cn1,inactive
4,O=C(NCCO)c1cccc(-c2cc(Nc3ccc(OC(F)(F)F)cc3)ncn2)c1,inactive
5,Cc1cc(F)ccc1-c1nc(NC(CO)CO)nc2c1ccc(=O)n2-c1c(F)cccc1F,inactive
6,O=C(NC1CCNCC1)c1[nH]ncc1NC(=O)c1c(Cl)cccc1Cl,inactive
7,Cc1cc(F)ccc1-c1nc(NCCN=C(N)NC#N)nc2c1ccc(=O)n2-c1c(F)cccc1F,inactive
8,Cc1cc(-c2cc(O)ccc2Cl)cc2nnc(Nc3ccc(OCCN4CCCC4)cc3)nc12,inactive
9,COc1cc2c(cc1OC)-c1[nH]nc(Nc3cccc(F)c3)c1C2,inactive
10,O=C(Nc1ccc(OC(F)(F)F)cc1)c1sccc1NCc1ccnc2ccccc12,inactive
11,FC(F)(F)c1ccc(/C=C/c2nc(COc3ccc(CCCCn4ccnn4)cc3)co2)cc1,inactive
12,CCCCNc1ncc2c(-c3ccc(S(=O)(=O)N4CCOCC4)cc3)nn(C3CCC(O)CC3)c2n1 (stereo not given),inactive
13,O=c1c(O)c(-c2ccc(O)c(O)c2)oc2cc(O)cc(O)c12,inactive
14,C[C@@H](NC(=O)c1ncnc(N)c1Cl)c1ncc(C(=O)Nc2cc(C(F)(F)F)c(Cl)cn2)s1,inactive
15,C=CC(=O)Nc1cccc(Oc2nc(Nc3ccc(N4CCN(C)CC4)cc3OC)ncc2Cl)c1,inactive
16,CC(C)(NS(=O)(=O)c1ccc2c(Cl)cnc(N=C(N)N)c2c1)C(=O)O,inactive
17,Cc1ccc(-n2nc(C(C)(C)C)cc2NC(=O)NCc2cc(F)ccc2Oc2ccc3c(cnn3CCO)c2)cc1,inactive
18,Oc1ccc(-c2ccc(-c3cc(Nc4cccc(CNC5CC5)c4)n[nH]3)cc2)c(O)c1,10.7 µM (active)
19,Cc1ccccc1-n1c([C@H](C)Nc2nc(N)nc3nc[nH]c23)nc2cccc(C)c2c1=O,inactive
20,CNC(=O)c1ccccc1Nc1nc(Nc2ccc(N3CCOCC3)cc2OC)ncc1Cl,inactive

row,Structure (SMILES),Potency
1,Cc1ccc(C(=O)Nc2ccc(CN3CCN(C)CC3)c(C(F)(F)F)c2)cc1C#Cc1cnc2[nH]ncc2c1,inactive
2,O=S(=O)(/N=C/c1c(O)ccc2ccccc12)c1cccs1,inactive
3,COc1cc2c(N3CCN(C(=O)Nc4ccc(OC(C)C)cc4)CC3)ncnc2cc1OCCCN1CCCCC1,inactive
4,COc1cc2c(Oc3ccc4[nH]c(C)cc4c3F)ncnc2cc1OCCCN1CCCC1,inactive
5,O=C1CCC(N2C(=O)c3ccccc3C2=O)C(=O)N1 (stereo not given),inactive
6,CCN1C(=O)CNc2ncc(-c3ccc(-c4ncn[nH]4)nc3C)nc21,inactive
7,Cc1cc(Nc2ncc3c(n2)N(C)C(=O)N(c2cc(NC(=O)c4cccc(C(F)(F)F)c4)ccc2C)C3)n(C)n1,inactive
8,COc1ccc(-n2c(C)c([N+](=O)[O-])c3ccc(O)cc32)cc1,inactive
9,CNC(=O)c1ccccc1Sc1ccc2c(/C=C/c3ccccn3)n[nH]c2c1,inactive
10,CCN(CC)CCOc1ccc(Nc2ncc3cc(-c4c(Cl)cccc4Cl)c(=O)n(C)c3n2)cc1,inactive
11,c1cc(-c2cc(C3CCNCC3)[nH]n2)ccn1,3.62 µM (active)
12,Cc1[nH]c2ccccc2c1C1=C(NCCc2ccc(F)cc2)C(=O)N(C)C1=O,inactive
13,CCn1c(=O)c(-c2ccc(Cl)cc2Cl)cc2cnc(Nc3ccc(N4CCNCC4)c(F)c3)nc21,inactive
14,Cc1cccc(/C=N/Nc2cc(N3CCOCC3)nc(OCCc3ccccn3)n2)c1,inactive
15,CCNC(=O)Nc1ccc(-c2nc3c(c(N4CCOC[C@@H]4C)n2)CCN(c2ncccn2)C3)cc1,inactive
16,Cc1[nH]nc2ncc(C(=O)N3CCC[C@H]3c3ccc(Cl)cc3)cc12,12.4 µM (active)
17,COc1cc(N2CCOCC2)ccc1Nc1ncc(Cl)c(Nc2ccccc2NS(C)(=O)=O)n1,1.34 µM (active)
18,Cn1sc(=O)n(Cc2ccccc2)c1=O,inactive
19,COc1cc(N2CCC(O)CC2)ccc1Nc1nc(Nc2ccccc2S(=O)(=O)C(C)C)c2[nH]cnc2n1,inactive
20,CN(c1ncccc1CNc1nc(Nc2ccc3c(c2)CC(=O)N3)ncc1C(F)(F)F)S(C)(=O)=O,4.41 µM (active)
